# Source: ChEMBL document CHEMBL3988442, “University of Dundee, Small-Polar-MMV Screening Library” (2021)
# For part of these data: Entries with a potency or affinity are not part of this list.
# Key:
# [1] = biological target: T1, Methionyl-tRNA synthetase, putative (Leishmania donovani (strain BPK282A1)) (UniProt E9BF75); assay: Leishmania donovani Methionine tRNA synthetase (LdMetRS):v7. Dose response assay; type: functional; design: conc 80 nM, time 150 minutes
# T1 sequence (whole entry): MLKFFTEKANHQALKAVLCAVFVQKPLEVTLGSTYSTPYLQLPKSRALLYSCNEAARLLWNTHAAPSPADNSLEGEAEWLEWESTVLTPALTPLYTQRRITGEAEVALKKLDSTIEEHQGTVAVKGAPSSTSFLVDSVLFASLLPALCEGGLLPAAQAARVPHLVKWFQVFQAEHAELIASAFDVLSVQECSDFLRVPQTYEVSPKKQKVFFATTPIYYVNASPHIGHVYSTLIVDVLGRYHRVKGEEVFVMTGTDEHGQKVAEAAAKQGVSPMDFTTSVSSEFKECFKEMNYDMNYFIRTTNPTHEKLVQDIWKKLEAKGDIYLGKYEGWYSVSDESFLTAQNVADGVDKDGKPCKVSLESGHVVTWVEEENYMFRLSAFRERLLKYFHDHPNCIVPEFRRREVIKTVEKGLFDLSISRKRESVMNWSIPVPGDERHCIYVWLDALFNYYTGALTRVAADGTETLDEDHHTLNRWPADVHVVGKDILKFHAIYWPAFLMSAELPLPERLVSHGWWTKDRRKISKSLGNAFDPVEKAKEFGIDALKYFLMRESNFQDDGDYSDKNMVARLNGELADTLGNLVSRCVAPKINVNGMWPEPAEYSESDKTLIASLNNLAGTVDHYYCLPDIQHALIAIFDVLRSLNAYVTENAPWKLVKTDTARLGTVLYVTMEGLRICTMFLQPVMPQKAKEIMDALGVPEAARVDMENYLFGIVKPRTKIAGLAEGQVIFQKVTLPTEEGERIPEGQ
# [2] = biological target: AMP-activated protein kinase, AMPK (Homo sapiens) (UniProt P54646+O43741+P54619+Q9UGJ0+Q9Y478+Q13131+Q9UGI9); assay: AMP-dependent Kinase enzyme assay. An in vitro enzyme assay that detects ADP turnover that is directly proportional to AMPK activity. This uses naive AMPK that is activated during the assay with MK-8722; type: functional; design: scale not given: direction of the effect not stated beside the values; settings: 30 µM
# [3] = biological target: Protein translocase subunit SecA (Escherichia coli (strain K12)) (UniProt P10408); assay: Assay to Identify E. coli SecA ATPase Inhibitors; type: functional; design: scale not given: direction of the effect not stated beside the values; settings: 30 µM
# Sequence of Protein translocase subunit SecA (Escherichia coli (strain K12)) (P10408 whole entry): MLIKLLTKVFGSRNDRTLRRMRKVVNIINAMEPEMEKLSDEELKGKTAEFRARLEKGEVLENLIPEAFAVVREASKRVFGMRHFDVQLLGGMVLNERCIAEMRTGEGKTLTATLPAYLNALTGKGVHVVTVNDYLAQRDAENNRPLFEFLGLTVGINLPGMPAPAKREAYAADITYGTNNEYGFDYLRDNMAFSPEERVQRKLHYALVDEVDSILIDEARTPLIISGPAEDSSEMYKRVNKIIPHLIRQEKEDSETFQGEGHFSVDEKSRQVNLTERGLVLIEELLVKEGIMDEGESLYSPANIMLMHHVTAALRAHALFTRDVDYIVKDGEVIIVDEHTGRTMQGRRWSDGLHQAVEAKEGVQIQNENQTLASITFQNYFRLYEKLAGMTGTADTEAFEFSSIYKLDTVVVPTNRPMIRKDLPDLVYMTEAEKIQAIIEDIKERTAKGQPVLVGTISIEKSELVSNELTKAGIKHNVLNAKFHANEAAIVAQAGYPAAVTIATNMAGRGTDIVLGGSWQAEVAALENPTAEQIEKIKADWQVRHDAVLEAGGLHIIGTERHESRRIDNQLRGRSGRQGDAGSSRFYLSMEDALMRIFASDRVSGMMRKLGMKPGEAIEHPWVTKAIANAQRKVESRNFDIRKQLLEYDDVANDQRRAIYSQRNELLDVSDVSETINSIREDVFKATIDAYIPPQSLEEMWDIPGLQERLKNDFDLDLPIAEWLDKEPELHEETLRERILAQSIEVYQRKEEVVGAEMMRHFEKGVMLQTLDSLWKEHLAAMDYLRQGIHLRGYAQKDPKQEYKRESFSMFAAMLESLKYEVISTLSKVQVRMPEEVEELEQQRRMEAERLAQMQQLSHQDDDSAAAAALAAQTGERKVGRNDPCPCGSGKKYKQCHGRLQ
# [4] = biological target: T2, Ubiquitin-activating enzyme e1, putative (Leishmania donovani (strain BPK282A1)) (UniProt E9BSI1); assay: Leishmania donovani Ubiquitin Activating Enzyme (LdE1); type: functional; design: scale not given: direction of the effect not stated beside the values; settings: 30 µM
# T2 sequence (whole entry): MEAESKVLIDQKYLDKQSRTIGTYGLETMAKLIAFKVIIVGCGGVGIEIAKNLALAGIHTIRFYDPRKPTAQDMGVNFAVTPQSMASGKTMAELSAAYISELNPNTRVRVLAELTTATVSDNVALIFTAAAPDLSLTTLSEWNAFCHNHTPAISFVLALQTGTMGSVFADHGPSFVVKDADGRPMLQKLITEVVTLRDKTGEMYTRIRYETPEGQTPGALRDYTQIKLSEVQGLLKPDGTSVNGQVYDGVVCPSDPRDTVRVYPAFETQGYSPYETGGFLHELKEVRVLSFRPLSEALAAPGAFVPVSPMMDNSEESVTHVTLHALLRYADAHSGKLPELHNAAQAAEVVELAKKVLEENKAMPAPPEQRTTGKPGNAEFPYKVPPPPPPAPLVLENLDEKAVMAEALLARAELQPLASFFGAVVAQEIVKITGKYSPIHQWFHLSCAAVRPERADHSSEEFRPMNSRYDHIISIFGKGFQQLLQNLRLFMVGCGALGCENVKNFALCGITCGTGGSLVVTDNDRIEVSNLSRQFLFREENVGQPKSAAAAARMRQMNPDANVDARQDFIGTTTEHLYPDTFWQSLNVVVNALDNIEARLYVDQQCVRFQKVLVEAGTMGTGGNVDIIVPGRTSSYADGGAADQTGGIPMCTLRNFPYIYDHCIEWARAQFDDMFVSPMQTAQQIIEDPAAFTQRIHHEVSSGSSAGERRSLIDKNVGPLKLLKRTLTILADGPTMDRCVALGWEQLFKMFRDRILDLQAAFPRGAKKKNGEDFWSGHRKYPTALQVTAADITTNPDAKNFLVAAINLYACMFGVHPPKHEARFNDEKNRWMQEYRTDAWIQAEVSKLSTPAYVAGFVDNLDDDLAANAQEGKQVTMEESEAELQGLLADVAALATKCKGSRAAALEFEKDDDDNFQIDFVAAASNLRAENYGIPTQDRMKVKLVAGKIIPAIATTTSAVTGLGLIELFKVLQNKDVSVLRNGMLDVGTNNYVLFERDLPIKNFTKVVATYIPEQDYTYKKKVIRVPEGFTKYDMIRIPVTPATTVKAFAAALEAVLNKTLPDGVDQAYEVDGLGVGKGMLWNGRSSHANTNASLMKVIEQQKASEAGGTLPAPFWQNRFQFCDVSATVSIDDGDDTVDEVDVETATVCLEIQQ
# [5] = biological target: Sialic acid-binding Ig-like lectin 9 (Homo sapiens) (UniProt Q9Y336); assay: Hs-Siglec9 ALPHAscreen SOP 20170721; design: scale not given: direction of the effect not stated beside the values; settings: 10 µM
# Sequence of Sialic acid-binding Ig-like lectin 9 (Homo sapiens) (Q9Y336 whole entry): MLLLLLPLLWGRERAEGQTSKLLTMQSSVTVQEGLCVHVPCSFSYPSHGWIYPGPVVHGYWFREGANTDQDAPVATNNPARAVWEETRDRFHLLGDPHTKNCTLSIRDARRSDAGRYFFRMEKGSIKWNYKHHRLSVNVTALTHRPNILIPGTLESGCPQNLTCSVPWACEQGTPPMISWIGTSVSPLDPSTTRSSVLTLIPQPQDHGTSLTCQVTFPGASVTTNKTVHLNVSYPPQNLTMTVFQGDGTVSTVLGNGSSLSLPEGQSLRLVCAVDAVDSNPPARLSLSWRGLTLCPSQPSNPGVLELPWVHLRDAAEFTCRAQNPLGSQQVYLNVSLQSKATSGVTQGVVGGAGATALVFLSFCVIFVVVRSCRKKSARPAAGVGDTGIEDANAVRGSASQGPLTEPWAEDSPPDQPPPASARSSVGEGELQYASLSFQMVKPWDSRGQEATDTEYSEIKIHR
# Trypanosoma cruzi = assay: Trypanosoma cruzi phosphomannomutase and mannose-1-phosphate guanylyltransferase assay; type: functional; design: scale not given: direction of the effect not stated beside the values; settings: 10 µM
# [6] = biological target: T3, Arginase-2, mitochondrial (Homo sapiens) (UniProt P78540); assay: in vitro enzyme assay to detect the production of urea directly proportional to the activity of Arginase II; type: functional; design: scale not given: in the data most compounds retested in dose-response had high values
# T3 sequence (whole entry): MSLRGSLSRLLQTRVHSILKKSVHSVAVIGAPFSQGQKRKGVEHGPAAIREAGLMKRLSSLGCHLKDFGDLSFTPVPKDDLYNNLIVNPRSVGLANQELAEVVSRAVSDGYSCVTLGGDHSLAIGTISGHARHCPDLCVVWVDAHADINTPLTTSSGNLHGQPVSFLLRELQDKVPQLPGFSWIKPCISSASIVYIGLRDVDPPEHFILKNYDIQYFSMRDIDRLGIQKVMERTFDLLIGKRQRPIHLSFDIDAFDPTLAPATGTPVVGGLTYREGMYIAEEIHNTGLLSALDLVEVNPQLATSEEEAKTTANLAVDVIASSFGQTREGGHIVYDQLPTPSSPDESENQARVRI
# [7] = biological target: T4, Proteasome subunit beta (Trypanosoma cruzi) (UniProt O96673); assay: Trypanosoma cruzi proteasome chymotrypsin-like activity (TcProtChymo) assay.; type: functional; design: scale not given: in the data most compounds retested in dose-response had high values; settings: 9.37 µM
# T4 sequence (whole entry): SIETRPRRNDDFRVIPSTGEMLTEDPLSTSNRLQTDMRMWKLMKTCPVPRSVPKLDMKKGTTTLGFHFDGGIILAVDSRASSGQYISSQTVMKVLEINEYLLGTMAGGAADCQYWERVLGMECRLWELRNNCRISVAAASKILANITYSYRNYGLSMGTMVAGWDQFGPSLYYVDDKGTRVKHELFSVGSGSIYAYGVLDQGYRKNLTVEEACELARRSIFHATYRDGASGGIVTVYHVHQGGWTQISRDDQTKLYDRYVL
# Homo sapiens = species on record: Homo sapiens; assay: To identify inhibition of the IFN signalling (Jak-Stat) pathway via expression of an eGFP reporter gene under the control of an IFN-stimulated response element (ISRE) containing MxA promoter.; type: functional; design: scale not given: direction of the effect not stated beside the values; settings: 30 µM
# [8] = biological target: T5, Tyrosyl-tRNA synthetase, putative (Trypanosoma cruzi (strain CL Brener)) (UniProt Q4DSP6); assay: Trypanosoma cruzi tyrosyl tRNA synthetase (TcYRS) _High Tyrosine SOP; type: functional; design: scale not given: in the data most compounds retested in dose-response had high values; settings: 30 µM
# T5 sequence (whole entry): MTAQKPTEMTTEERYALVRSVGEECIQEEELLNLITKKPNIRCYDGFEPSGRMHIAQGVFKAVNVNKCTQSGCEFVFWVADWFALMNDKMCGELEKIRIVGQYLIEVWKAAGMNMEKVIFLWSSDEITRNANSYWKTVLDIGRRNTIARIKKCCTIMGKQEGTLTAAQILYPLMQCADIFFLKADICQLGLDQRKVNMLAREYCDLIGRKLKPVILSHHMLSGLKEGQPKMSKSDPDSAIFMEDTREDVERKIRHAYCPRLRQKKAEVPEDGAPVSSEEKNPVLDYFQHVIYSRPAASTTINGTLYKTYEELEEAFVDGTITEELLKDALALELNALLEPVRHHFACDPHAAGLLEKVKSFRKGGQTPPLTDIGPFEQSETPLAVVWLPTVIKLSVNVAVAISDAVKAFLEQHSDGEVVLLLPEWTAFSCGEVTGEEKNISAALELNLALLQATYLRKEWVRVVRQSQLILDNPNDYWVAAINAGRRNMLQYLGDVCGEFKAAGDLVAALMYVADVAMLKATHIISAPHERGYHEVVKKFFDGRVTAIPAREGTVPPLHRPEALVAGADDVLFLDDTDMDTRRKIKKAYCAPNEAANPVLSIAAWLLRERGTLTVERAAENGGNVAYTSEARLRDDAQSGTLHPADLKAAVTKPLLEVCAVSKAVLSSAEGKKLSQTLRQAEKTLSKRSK
# [9] = biological target: T5, Tyrosyl-tRNA synthetase, putative (Trypanosoma cruzi (strain CL Brener)); assay: Trypanosoma cruzi tyrosyl tRNA synthetase (TcYRS) SOP; type: functional; design: scale not given: direction of the effect not stated beside the values; settings: 30 µM
# [10] = biological target: Chromo domain-containing protein 1 (Saccharomyces cerevisiae (strain ATCC 204508 / S288c) (Baker's yeast)) (UniProt P32657); assay: ScCHD-1 Enzyme Inhibition Assay; type: functional; design: scale not given: in the data most compounds retested in dose-response had high values; settings: 30 µM
# Sequence of Chromo domain-containing protein 1 (Saccharomyces cerevisiae (strain ATCC 204508 / S288c) (Baker's yeast)) (P32657 whole entry, the tested form may be a part): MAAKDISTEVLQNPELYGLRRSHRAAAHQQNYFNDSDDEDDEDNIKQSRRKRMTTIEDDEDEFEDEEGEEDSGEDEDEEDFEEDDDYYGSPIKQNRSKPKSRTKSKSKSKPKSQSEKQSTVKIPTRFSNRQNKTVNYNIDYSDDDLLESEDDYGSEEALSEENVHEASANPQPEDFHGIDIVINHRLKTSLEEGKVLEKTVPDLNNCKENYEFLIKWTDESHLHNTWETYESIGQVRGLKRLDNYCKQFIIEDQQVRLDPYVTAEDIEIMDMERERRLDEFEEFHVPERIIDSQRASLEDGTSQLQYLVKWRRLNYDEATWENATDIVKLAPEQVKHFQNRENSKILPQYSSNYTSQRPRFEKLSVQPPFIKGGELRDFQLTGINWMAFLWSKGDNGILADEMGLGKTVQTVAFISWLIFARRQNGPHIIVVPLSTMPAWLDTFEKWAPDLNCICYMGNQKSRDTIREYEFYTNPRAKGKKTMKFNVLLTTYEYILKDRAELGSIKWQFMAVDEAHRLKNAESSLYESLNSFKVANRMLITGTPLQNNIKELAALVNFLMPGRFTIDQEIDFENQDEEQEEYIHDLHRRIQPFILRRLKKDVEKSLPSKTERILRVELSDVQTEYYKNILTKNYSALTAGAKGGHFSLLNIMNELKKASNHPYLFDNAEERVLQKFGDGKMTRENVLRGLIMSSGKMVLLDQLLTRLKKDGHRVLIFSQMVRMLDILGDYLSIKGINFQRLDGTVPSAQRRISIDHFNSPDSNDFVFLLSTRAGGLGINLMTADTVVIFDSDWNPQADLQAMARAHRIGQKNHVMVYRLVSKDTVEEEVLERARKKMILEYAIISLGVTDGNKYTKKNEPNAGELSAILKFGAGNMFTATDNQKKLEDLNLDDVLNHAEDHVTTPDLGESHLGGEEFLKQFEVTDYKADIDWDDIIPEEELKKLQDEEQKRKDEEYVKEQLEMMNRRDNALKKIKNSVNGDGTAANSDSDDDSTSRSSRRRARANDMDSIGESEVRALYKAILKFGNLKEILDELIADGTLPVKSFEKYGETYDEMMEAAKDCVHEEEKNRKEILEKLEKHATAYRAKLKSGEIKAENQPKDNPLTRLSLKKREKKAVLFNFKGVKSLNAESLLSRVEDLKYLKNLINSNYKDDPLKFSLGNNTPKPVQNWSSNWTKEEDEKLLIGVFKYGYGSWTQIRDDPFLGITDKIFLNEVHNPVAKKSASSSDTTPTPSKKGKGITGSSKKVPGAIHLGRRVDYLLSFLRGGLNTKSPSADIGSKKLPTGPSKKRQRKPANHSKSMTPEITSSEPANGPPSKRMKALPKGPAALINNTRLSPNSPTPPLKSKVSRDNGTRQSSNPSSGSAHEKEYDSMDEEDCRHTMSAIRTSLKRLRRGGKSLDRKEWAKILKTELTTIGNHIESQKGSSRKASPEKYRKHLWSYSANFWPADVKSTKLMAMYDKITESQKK
SMILES,PXC50 ([1]; MAX_EFFECT 12.79373368),PXC50 ([1]; MAX_EFFECT 13.05483029),Percent Effect [2] [%],Percent Effect [3] [%],Percent Effect [4] [%],Percent Effect [5] [%],Percent Effect (Trypanosoma cruzi) [%],Percent Effect ([6]; 30 µM) [%],Percent Effect ([6]; 33.3 µM) [%],Percent Effect [7] [%],Percent Effect (Homo sapiens) [%],Percent Effect [8] [%],Percent Effect [9] [%],Percent Effect [10] [%]
CCn1cnnc1CNc1nc(C)nc2scc(CC(C)C)c12,< 4,< 4,-1.1,–,–,–,–,–,–,–,–,–,–,–
O=C(Cn1nc2c(cc1=O)CCCC2)N[C@@H](Cc1ccccc1)C(=O)O,–,–,0.52,0.621,9.33,-1.3,0.197,0.54,0.88,16.1,24.4,5.29,12.8,-9.91
CC(=O)NC(C)CC(=O)NCc1cccnc1Oc1ccccc1C (stereo unspecified),–,–,-0.172,-2.11,9.72,-2.33,-1.26,1.62,6.18,11.6,-9.66,8.42,12.8,-3.08
Cc1nn(CCO)c(C)c1CNC1CCC(C)(C)c2ccccc21 (stereo unspecified),–,–,-5.82,-3.92,8,14.7,7.3,2.7,9.38,9.42,23.6,1.64,13.6,-6.8
Cc1ccc(CNCc2nnc3n2CC(C(F)(F)F)CC3)cc1 (stereo unspecified),–,–,-2.64,-0.646,18.9,4.4,3.23,-11.3,-3.23,8.5,11.6,5.38,13.6,-11.9
